Results taken from PubChem BioAssay.
Activity calls are given as the source filed them.

Experiments:
[1] = anti-His antibody binders, primary screen, artefact control for SMM control protein annotation, biochemical, small-molecule microarray, 635 nm fluorescence (AID 1128); details: anti-His Alexa647 antibody binding, higher = more signal;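 note: score merges feature fluorescence with signal-to-noise for each printed compound spot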
[2] = system: Human papillomavirus type 1a E7 protein (residues 1-88); test: HPV1a E7 small-molecule binders, primary screen, biochemical, small-molecule microarray, residues 1-88, 635 nm (AID 1129); details: small-molecule microarray binding, fluorescence 635 nm; higher = more signal
[3] = biological target: Focal adhesion kinase 1 (Homo sapiens) (UniProt Q05397); test: small-molecule microarray binders of FAK, primary screen, biochemical, 635/667 nm fluorescence, BSA, DTT (AID 1130); details: PTK2 binding, 635 nm fluorescence, higher = more signal;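 note: composite of spot emission at 667 nm and signal to noise over triplicate slides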
Sequence of Focal adhesion kinase 1 (Homo sapiens) (Q05397 whole entry, looked up): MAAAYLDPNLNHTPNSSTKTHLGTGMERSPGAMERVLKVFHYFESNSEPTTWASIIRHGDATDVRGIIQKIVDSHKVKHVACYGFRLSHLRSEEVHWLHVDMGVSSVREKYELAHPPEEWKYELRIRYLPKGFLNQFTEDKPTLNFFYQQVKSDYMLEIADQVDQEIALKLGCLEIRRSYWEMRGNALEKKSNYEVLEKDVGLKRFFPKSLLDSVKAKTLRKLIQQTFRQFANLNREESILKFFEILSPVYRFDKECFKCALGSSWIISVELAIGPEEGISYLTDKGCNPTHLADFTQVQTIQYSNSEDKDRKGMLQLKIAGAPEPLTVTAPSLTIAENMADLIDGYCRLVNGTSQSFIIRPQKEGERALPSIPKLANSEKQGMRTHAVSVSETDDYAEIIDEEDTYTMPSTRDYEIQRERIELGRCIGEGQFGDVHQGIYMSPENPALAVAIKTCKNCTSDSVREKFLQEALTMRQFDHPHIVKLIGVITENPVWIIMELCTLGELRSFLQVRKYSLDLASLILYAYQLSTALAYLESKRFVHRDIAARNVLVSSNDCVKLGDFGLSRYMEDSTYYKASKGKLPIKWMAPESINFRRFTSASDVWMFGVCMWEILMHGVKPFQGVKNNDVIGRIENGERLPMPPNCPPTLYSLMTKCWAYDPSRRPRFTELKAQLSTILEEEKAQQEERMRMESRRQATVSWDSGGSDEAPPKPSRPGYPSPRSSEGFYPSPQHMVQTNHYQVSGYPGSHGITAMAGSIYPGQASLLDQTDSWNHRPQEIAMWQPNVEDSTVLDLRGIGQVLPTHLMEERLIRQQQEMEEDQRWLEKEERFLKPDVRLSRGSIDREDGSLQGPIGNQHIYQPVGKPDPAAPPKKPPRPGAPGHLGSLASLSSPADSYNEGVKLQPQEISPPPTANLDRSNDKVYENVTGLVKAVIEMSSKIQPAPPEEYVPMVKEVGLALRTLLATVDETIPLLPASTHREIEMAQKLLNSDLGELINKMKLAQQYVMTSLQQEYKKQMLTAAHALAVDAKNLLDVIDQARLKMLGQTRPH

[4] = system: Fibrinogen (Alexa647-labelled); test: fibrinogen binders on compound microarrays, profiling panel, artefact control for SMM control-protein annotation, biochemical, small-molecule microarray, 635/667 nm fluorescence (AID 1131); details: fibrinogen-A647 binding fluorescence, higher = more signal;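 note: z-score merges 667 nm fluorescence with per-spot signal-to-noise over triplicate slides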
[5] = biological target: Follistatin (Homo sapiens) (UniProt P19883); test: follistatin binders on small-molecule microarrays, primary screen, biochemical, small-molecule microarray, 635/667 nm fluorescence (AID 1132); details: FST binding, 635 nm fluorescence, higher = more signal
Sequence of Follistatin (Homo sapiens) (P19883 whole entry, looked up): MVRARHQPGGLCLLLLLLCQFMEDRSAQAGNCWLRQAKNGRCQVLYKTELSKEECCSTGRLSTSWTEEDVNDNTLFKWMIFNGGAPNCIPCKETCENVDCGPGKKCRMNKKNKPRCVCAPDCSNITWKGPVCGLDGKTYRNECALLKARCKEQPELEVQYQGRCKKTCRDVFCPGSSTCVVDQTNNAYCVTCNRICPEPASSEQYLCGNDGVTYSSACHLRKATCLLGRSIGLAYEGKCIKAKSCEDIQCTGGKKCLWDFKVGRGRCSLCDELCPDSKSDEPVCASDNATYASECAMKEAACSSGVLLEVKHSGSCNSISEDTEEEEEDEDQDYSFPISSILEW

[6] = biological target: Fibroblast growth factor 2 (Homo sapiens) (UniProt P09038); test: FGF2 binders on small-molecule microarrays, primary screen, biochemical, small-molecule microarray, 635/667 nm fluorescence (AID 1133); details: small-molecule microarray binding, FGF2, fluorescence 635/667; higher = more signal
Sequence of Fibroblast growth factor 2 (Homo sapiens) (P09038 whole entry, looked up): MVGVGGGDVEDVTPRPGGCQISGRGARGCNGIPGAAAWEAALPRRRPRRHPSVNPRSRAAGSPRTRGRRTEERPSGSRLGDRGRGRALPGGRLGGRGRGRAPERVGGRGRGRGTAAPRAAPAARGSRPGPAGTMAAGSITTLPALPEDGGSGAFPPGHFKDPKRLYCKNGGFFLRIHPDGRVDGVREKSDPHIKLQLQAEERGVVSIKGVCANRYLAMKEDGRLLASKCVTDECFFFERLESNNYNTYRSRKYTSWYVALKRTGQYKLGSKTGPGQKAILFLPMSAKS

[7] = mitochondrial membrane potential change in A549 cells, profiling panel, cell-based, JC-1 fluorescence, basal, 24 h, 100 nL (AID 1138); details: higher = more signal;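 note: A549 lung adenocarcinoma cells under basal conditions with no added stimulus; test concentration not given here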
Lefty1 = Lefty1 binders on small-molecule microarrays, primary screen, biochemical, small-molecule microarray, 635/667 nm fluorescence (AID 1139); details: small-molecule microarray binding, fluorescence 635/667; higher = more signal
[8] = system: wheat germ agglutinin (Triticum aestivum), Alexa647-labelled; test: wheat germ agglutinin binders on compound microarrays, profiling panel, artefact control for SMM control-protein annotation, biochemical, small-molecule microarray, 635/667 nm fluorescence (AID 1140); details: WGA-A647 binding, 635 nm fluorescence, higher = more signal;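 note: score merges 667 nm feature emission with signal to noise over triplicate slides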
[9] = biological target: Luciferin 4-monooxygenase (Photinus pyralis) (UniProt P08659); test: firefly luciferase enzyme inhibitors, primary screen, biochemical, luminescence, purified enzyme, 2006 set (AID 1141); details: SteadyGlo luminescence, 30 min, higher = more signal, called active from +8 up or from −8 down;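 note: cell-free assay with purified firefly luciferase at 100 ng per well in PBS; test concentration not given here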
Sequence of Luciferin 4-monooxygenase (Photinus pyralis) (P08659 whole entry, looked up): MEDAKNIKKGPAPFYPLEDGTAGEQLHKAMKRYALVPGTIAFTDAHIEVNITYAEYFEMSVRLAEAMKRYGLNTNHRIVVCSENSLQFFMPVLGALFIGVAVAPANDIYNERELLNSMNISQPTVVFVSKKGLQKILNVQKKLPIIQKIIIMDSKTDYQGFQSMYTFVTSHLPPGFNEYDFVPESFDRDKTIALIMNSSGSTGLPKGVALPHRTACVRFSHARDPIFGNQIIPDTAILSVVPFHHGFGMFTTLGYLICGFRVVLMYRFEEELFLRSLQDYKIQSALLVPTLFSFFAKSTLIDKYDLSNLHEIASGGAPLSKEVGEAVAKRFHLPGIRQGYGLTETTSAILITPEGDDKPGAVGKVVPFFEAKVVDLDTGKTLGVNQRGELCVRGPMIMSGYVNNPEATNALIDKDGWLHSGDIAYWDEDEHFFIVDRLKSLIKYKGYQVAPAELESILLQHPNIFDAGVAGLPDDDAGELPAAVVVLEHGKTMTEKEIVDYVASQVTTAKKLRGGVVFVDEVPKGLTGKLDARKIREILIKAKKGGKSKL

Row | SMILES | composite z-score [1] | composite z-score [2] | composite z-score [3] | composite z-score [4] | composite z-score [5] | composite z-score [6] | z-score [7] | composite z-score (Lefty1) | composite z-score [8] | z-score [9]
1 | COC(=O)[C@@]1(Cc2ccc(F)cc2)[C@H]2c3cc(C(=O)N4CCCC4)n(Cc4cccc5ccccc45)c3C[C@H]2CN1C(=O)c1ccccc1 | 1.98 | 1.28 | 2.08 | 0.83 | 0.0834 | -0.426 | 0.917 | -0.0668 | 1.06 | 0.943 (inactive)
2 | COCCOC(=O)N1C(=O)[C@@]2(c3cc(C#CCC(C(=O)OC)C(=O)OC)ccc31)[C@H](c1ccc(O)cc1)N1[C@H](c3ccccc3)[C@H](c3ccccc3)OC(=O)[C@H]1[C@@H]2C(N)=O | 1.54 | 1.23 | 0.242 | 0.75 | 0.857 | 1.33 | -0.82 | 0.366 | 0.252 | -0.78 (inactive)
3 | Cc1cc(C)c(C(O)C2C=CC3C(=O)N(C)C(=O)C3N2Nc2ccccc2)c(C)c1 (stereo not given) | 1.83 | 0.496 | 0.471 | 0.992 | 0.72 | -0.0568 | 0.362 | -0.765 | 0.847 | 0.568 (inactive)
4 | CCCNC(=O)[C@@H]1c2ccccc2C(=O)N(Cc2ccccc2)[C@H]1c1ccc(CO)cc1 | 1.88 | -0.081 | -0.255 | 0.213 | 0.122 | -0.193 | -0.109 | -0.82 | 0.935 | -0.322 (inactive)
5 | CCOC(=O)C1=C[C@@H](CC)N(S(=O)(=O)c2ccc(C)cc2)[C@H]1c1ccccc1 | 0.862 | 1.21 | 1.33 | 0.928 | 0.431 | 0.261 | 2.94 | 0.0048 | 0.749 | 2.12 (inactive)
6 | COc1ccc([Si](C)(C)[C@@H]2[C@@H](CCn3cc([C@H](O)c4ccccc4)nn3)O[C@]3(C(=O)N(Cc4cccc(N5CCOC5=O)c4)c4ccccc43)[C@H]2C)cc1 | -1.11 | -0.576 | -0.753 | -1.23 | -1.68 | -0.977 | 2.14 | -1.31 | -0.452 | -1.5 (inactive)
7 | CO[C@H]1O[C@H](CO)[C@@H](OC(=O)Nc2ccc(Oc3ccccc3)cc2)[C@H](OC(=O)Nc2ccccc2)[C@H]1OC(=O)Nc1ccccc1 | 1.88 | 1.27 | 1.12 | 0.985 | 1.07 | 1.61 | -1.69 | 0.444 | 1.08 | -0.923 (inactive)
8 | CC(C)C(=C=CC[C@H](O)c1cccc(OCCO)c1)C[C@H](O)COCc1ccccc1 | 0.366 | 0.165 | 0.107 | 0.637 | 0.235 | 0.562 | -0.241 | 0.554 | -0.0699 | 0.209 (inactive)
9 | COC(=O)[C@@]1(Cc2ccc(OC)cc2)[C@H]2c3cc(C(=O)N4CCCC4)n(Cc4ccccn4)c3C[C@H]2CN1C(=O)c1ccccc1 | 2.3 | 1.26 | 0.464 | 0.8 | 0.169 | -0.332 | 1.37 | -0.467 | 1.2 | 1.91 (inactive)
10 | C=C(COC)C(=O)CC[C@H](OC(C)=O)c1cccc(OCCO)c1 | -0.704 | -0.586 | -0.138 | -0.708 | 1.2 | 1.49 | -0.37 | -0.332 | -1.16 | -0.679 (inactive)
11 | COCCOC(=O)N1C(=O)[C@@]2(c3cc(C#CCNC(N)=O)ccc31)[C@H](c1ccc(O)cc1)N1[C@H](c3ccccc3)[C@H](c3ccccc3)OC(=O)[C@H]1[C@@H]2C(=O)NC[C@H](O)c1ccccc1 | -0.49 | 0.802 | -0.133 | 0.793 | 1.34 | 1.19 | -1.05 | 1.13 | 0.69 | 0.0103 (inactive)
12 | CCCC[C@@H]1C[C@H]1[C@@H](NC(=O)c1ccc(-c2ccccc2)cc1)c1ccc(-c2ccccc2)cc1 | 0.0916 | 0.481 | 0.504 | 0.348 | 1.37 | 0.271 | 0.738 | 0.971 | 0.249 | 0.779 (inactive)
13 | CC(C)N1CC=CC23O[C@@H]4C=CCOC(=O)[C@@H]4[C@H]2C(=O)N(CCO)[C@@H]3C1=O (stereo not given in full) | 0.386 | -0.586 | -0.346 | -0.766 | -0.22 | -1.33 | -0.346 | 0.103 | -0.249 | -0.0322 (inactive)
14 | O=C1OCCC=C[C@H]2OC34C=CCN(Cc5ccccc5)C(=O)[C@H]3N(CCCO)C(=O)[C@@H]4C12 (stereo not given in full) | 1.76 | -1.17 | -0.0769 | -0.887 | -0.145 | -0.349 | -0.778 | 0.181 | -0.194 | 0.0952 (inactive)
15 | O=C1C2C=CC(C(O)c3ccc(-c4ccccc4)s3)N(n3cnnc3)C2C(=O)N1Cc1ccccc1 (stereo not given) | 1.46 | -0.283 | 0.0347 | 0.708 | -0.279 | -0.625 | -1.32 | -0.69 | 0.525 | 1.77 (inactive)
16 | COCCOC(=O)N1C(=O)[C@@]2(c3cc(C#CCC(C(=O)OC)C(=O)OC)ccc31)[C@H](C(=O)N1CCN(c3ncccn3)CC1)[C@H]1C(=O)O[C@H](c3ccccc3)[C@H](c3ccccc3)N1[C@@H]2c1ccc(OCCO)cc1 | 1.61 | 1.19 | 0.21 | 0.993 | 1.24 | 1.2 | -1.31 | 0.733 | 0.945 | -0.59 (inactive)

Row | SMILES | composite z-score [1] | composite z-score [2] | composite z-score [3] | composite z-score [4] | composite z-score [5] | composite z-score [6] | z-score [7] | composite z-score (Lefty1) | composite z-score [8] | z-score [9]
17 | Cc1ccc(S[C@]2(C(=O)NC3CC3)CC(=O)N(C3CCCCC3)[C@@H]2c2ccc(CO)cc2I)cc1 | 0.104 | 1.21 | 0.176 | 0.304 | 1.26 | 0.341 | 1.69 | 0.87 | 0.368 | 1.06 (inactive)
18 | COCCCNC(=O)[C@@]1(C)c2ccccc2C(=O)N(Cc2cc(C(F)(F)F)cc(C(F)(F)F)c2)[C@H]1c1ccc(CO)cc1 | -0.12 | -0.203 | 0.295 | 0.207 | -0.672 | -1.5 | 0.509 | -0.191 | 0.0593 | 1.16 (inactive)
19 | Cc1ccc([C@H]2[C@H](C(=O)O)[C@H](Sc3ccccc3)[C@@H](C(C)C)N2S(=O)(=O)c2ccc(C)cc2)cc1 | 0.229 | 1.19 | 0.344 | 0.996 | 0.744 | -0.228 | -1.31 | 0.127 | 0.798 | 0.426 (inactive)
20 | COCCOC(=O)N1C(=O)[C@@]2(c3cc(C#CCNC(N)=O)ccc31)[C@H](c1ccccc1OCCO)N1[C@H](c3ccccc3)[C@H](c3ccccc3)OC(=O)[C@H]1[C@@H]2C(N)=O | 0.208 | 1.15 | 0.189 | 0.963 | 1.25 | 0.917 | -1.24 | 0.782 | 0.305 | -0.868 (inactive)
21 | Cc1ccc(S[C@]2(C(=O)NC3CC3)CC(=O)N(Cc3ccccc3)[C@@H]2c2ccc(CO)cc2)cc1 | 0.116 | -0.663 | -0.526 | -0.816 | -0.432 | -0.596 | 0.424 | -0.663 | 0.222 | -0.585 (inactive)
22 | O=C1N(CCS(=O)(=O)c2ccccc2)c2ccccc2C[C@@]12COC(c1ccc(OCCCO)cc1)=N2 | 2.83 | 1.25 | 1.16 | 0.962 | 1.28 | 0.87 | -0.0718 | 0.222 | 0.611 | -1.63 (inactive)
23 | C=CCNC(=O)[C@H]1[C@@H]2C(=O)O[C@@H](c3ccccc3)[C@@H](c3ccccc3)N2[C@@H](c2ccc(O)cc2)[C@]12C(=O)N(C(=O)OCCOC)c1ccc(C#CCCO)cc12 | 1.03 | -0.0757 | 0.38 | 0.288 | 0.448 | 0.748 | 0.956 | -0.0874 | -0.163 | -0.923 (inactive)
24 | NC(=O)NCC#Cc1ccc2c(c1)[C@]1(C(=O)N2)[C@H](C(=O)N2CCCCCCC2)[C@H]2C(=O)O[C@H](c3ccccc3)[C@H](c3ccccc3)N2[C@@H]1c1ccc(OCCO)cc1 | -0.132 | 1.14 | 0.773 | 0.909 | 1.47 | 0.649 | -1.62 | 1.25 | 1.36 | -0.551 (inactive)
25 | Cc1ccc(S[C@]2(C(=O)NCc3ccccc3)CC(=O)N(Cc3ccccc3)[C@@H]2c2ccc(CO)cc2)cc1 | 3.05 | 0.0804 | 0.691 | -0.909 | -0.211 | -0.524 | 0.561 | -1.33 | -0.425 | -0.627 (inactive)
26 | O=C1O[C@H](c2ccccc2)[C@H](c2ccccc2)N2[C@H]1[C@@H](C(=O)NC[C@H](O)c1ccccc1)[C@]1(C(=O)Nc3ccc(C#CCCO)cc31)[C@H]2c1ccc(O)cc1 | -1.3 | -1.08 | -0.598 | -1.07 | -1.26 | -0.702 | -1.17 | -0.929 | -1.09 | 0.145 (inactive)
27 | COc1ccc([Si](C)(C)[C@H]2[C@H](CCn3cc(CCO)nn3)O[C@@]3(C(=O)N(Cc4ccc(N5CCOC5=O)cc4)c4ccccc43)[C@@H]2C)cc1 | 1.88 | 1.16 | 0.105 | 0.505 | 0.308 | 0.308 | 1.26 | 0.419 | 0.829 | -0.648 (inactive)
28 | C=C[C@H](COC(C)=O)N(Cc1ccc(OC(C)=O)c(OC)c1)S(=O)(=O)c1ccc(Br)cc1 | 1.29 | 1.12 | -0.174 | 0.59 | 1.37 | 1.75 | 1.15 | 1.02 | 0.492 | 0.271 (inactive)
29 | CCCN1C(=O)[C@@]2(CCC(=O)OC(C)(C)C)N=C(c3ccc(OCCCO)cc3)O[C@H]2c2ccccc21 | 2.6 | 0.999 | 0.677 | 0.274 | 1.4 | 1.53 | 1.13 | 0.691 | 0.133 | -2.45 (inactive)
30 | C=CC[C@@]1(C(=O)NCC(O)CO)N=C(c2ccc(OCCCO)cc2)O[C@@H]1c1ccccc1N=[N+]=[N-] (stereo not given in full) | 2.92 | 1.12 | -0.121 | 0.415 | 0.849 | -0.0851 | -0.921 | 0.003 | 1.12 | -11.2 (active)
31 | CC(C)N1C(=O)C[C@@](C(=O)NCc2ccccc2)(c2ccc([N+](=O)[O-])cc2)[C@H]1c1ccc(CO)cc1 | 2.58 | 1 | 0.159 | -0.511 | 0.692 | 0.118 | 0.316 | 0.119 | 0.549 | 0.982 (inactive)
32 | CCCCCN1CC=CC23O[C@@H]4/C=C\CCC(C)OC(=O)C4[C@H]2C(=O)N(CCCCCO)[C@@H]3C1=O (stereo not given in full) | -0.0232 | -0.413 | -0.0791 | -1.46 | -0.35 | 0.517 | -0.108 | 0.184 | 0.233 | -2.73 (inactive)
